Our source for the outcome values is PubChem BioAssay (EPA / NIEHS).

The source made the active and inactive calls. Rule for the calls: active = hit-call score of the fitted dose curve at least 0.9, where 1 is the maximum; inactive = score below 0.9.

Transcription factor E2F1 (Homo sapiens), sequence (Q01094 whole entry, looked up): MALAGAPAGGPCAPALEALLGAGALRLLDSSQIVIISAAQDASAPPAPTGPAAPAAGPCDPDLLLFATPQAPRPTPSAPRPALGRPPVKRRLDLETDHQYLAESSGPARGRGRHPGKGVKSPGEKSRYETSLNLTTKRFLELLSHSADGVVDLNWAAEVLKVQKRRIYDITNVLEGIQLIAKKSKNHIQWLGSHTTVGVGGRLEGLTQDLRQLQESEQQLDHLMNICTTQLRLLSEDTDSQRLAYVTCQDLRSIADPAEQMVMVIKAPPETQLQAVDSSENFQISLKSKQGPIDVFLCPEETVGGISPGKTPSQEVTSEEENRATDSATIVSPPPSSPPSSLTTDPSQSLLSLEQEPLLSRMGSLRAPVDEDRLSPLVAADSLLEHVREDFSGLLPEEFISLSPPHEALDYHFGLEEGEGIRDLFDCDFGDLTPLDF

In the experiment the target is Transcription factor E2F1 (Homo sapiens) (UniProt Q01094). The experiment in a line: ATG_E2F_CIS: Attagene CIS-FACTORIAL HepG2 Assay for human E2F Transcription Factor 1 (AID 2282935). The following applies: HepG2 Attagene cis-reporter, E2F reporter RNA transcripts; actives raise or lower the signal. Here is the method:
ATG_CIS is a cell-based, multiplexed-readout assay that uses HepG2, a human liver cell line, with measurements taken at 24 hours after chemical dosing in a 24-well plate.ATG_E2F_CIS is one of 52 assay component(s) measured or calculated from the ATG_CIS assay. It is designed to make measurements of mRNA induction, a form of inducible reporter, as detected with fluorescence intensity signals by Reverse transcription polymerase chain reaction (RT-PCR) and Capillary electrophoresis technology.Data from the assay component ATG_E2F_CIS was analyzed into 1 assay endpoint. This assay endpoint, ATG_E2F_CIS, was analyzed with bidirectional fitting relative to DMSO as the negative control and baseline of activity. Using a type of inducible reporter, measures of mRNA for gain or loss-of-signal activity can be used to understand the reporter gene at the transcription factor-level as they relate to the gene E2F1. Furthermore, this assay endpoint can be referred to as a primary readout, because this assay has produced multiple assay endpoints where this one serves a reporter gene function. To generalize the intended target to other relatable targets, this assay endpoint is annotated to the dna binding intended target family, where the subfamily is E2F transcription factor.
Human liver HepG2 cells are transiently transfected with multiple reporter transcription units (MRTUs) in 6-well plates using FuGene 6 reagent (Roche; 3 ml FuGene/1 mg DNA). The MRTU constructs are regulated by a cis-regulating element (promoter). […] A major difference between the CIS and TRANS system is that in CIS activities of endogenous TFs are measured, whereas the TRANS assay evaluates changes in activities of exogenous, chimeric NR-Gal4 proteins. […] At the end of 24 hour incubation, total RNA was isolated using TriZol reagent (Invitrogen). The isolated RNA is then reverse-transcribed using oligo(dT) primer and Mo-MLV reverse transcriptase (Invitrogen) with DNAse I (Ambion) treatment for 30 min. The one-tenth of the produced cDNA was amplified by PCR using Taq DNA polymerase (Invitrogen) and two reporter sequence-specific primers. The PCR products were fluorescently labeled by primer extension with 6-arboxyfluorescein (6-FAM) 5'-labeled reporter sequence-specific primer (2 min at 95 C, 20 s at 68 C and 10 min at 72 C) and these products were digested with 5U of HpaI (New England Biolabs) for 2h at 37 C. The fragments were purified using Qiaquick PCR columns (Qiagen), analyzed on an ABI 3130xL genetic analyzer (Applied Biosystems) with peak positions identified by using a set of X-rhodamine (ROX)-labeled MapMarker1000 molecular weight standards (BioVentures). The raw capillary electrophoresis data was processed using Attagraph software (Attagene).
As for `C=CCOCC(CC)(CO)COCC=C`, the compound was classed as inactive. As for `COc1c2occc2cc2ccc(=O)oc12`, the compound was called inactive. As for `Oc1cccc2ccccc12`, the entry is “inactive”. As for `Cc1ccnc(N)c1`, the entry is “inactive”. As for `CC(C)CC(=O)CC(C)CC(C)C` (stereo not given), the entry is “inactive”; as for `CCCCCCOC(=O)CCCCCCCC(=O)OCCCCCC`, “inactive”; as for `CN(C)N=Nc1ccccc1`, “inactive”.

For the compound `c1ccc(CNc2ncnc3nc[nH]c23)cc1`, the compound was called inactive. Consider `O=C(O)/C=C\C(=O)O`, for which the compound was classed as inactive. As for `Cc1cc(C)c(S(=O)(=O)O)cc1N=Nc1cc(S(=O)(=O)O)c2ccccc2c1O`, the entry is “inactive”; as for `COC(=O)/C=C\C(=O)OC`, “inactive”; as for `CC[N+](CC)(CC(=O)Nc1c(C)cccc1C)Cc1ccccc1`, “inactive”. As for `O=S(=O)(O)c1cccc2ccccc12`, the entry is “inactive”.

Regarding `CC1=C(CC(=O)O)c2cc(F)ccc2/C1=C\c1ccc(S(C)=O)cc1` (stereo not given), the result was inactive.

With `CCC(C)(CCC(C)C)C(=O)O` (stereo not given), the outcome was inactive. `CN1CCCC1`: the compound was called inactive.

As to `c1cc[c]([Bi]([c]2ccccc2)[c]2ccccc2)cc1`, the result was inactive.

Consider `Oc1ccc(Oc2ccccc2)cc1`, for which the outcome was inactive.

With `O=C1CCCCCCCCCCCCCC1`, the compound was called inactive. As for `CC[N+](CC)(CC(=O)Nc1c(C)cccc1C)Cc1ccccc1` (tested in a mixture with another compound), the entry is “inactive”. As for `CC(C)CC(=O)CC(C)C`, the entry is “inactive”; as for `Brc1ccc(Oc2ccc(Br)cc2)cc1`, “inactive”; as for `CC1=NN(c2cc(Cl)c(S(=O)(=O)O)cc2Cl)C(=O)C1N=Nc1ccc(S(=O)(=O)O)cc1` (stereo not given), “inactive”. For `CCC(C)C1N=C(C)C(C)S1` (stereo not given), the compound was classed as inactive. For `N#CCN(CC#N)CCN(CC#N)CC#N`, the call was inactive. As for `COc1ccc2ccccc2c1`, the call was inactive. As for `CC(C)n1c(/C=C/[C@@H](O)C[C@@H](O)CC(=O)O)c(-c2ccc(F)cc2)c2ccccc21`, the entry is “inactive”; as for `CCc1cc(C(N)=S)ccn1`, “inactive”. As for `CC(=O)Nc1c(I)c(NC(C)=O)c(I)c(C(=O)O)c1I`, the entry is “inactive”; as for `C=CC(C)(CCC=C(C)C)OC(=O)c1ccccc1` (stereo not given), “inactive”; as for `Oc1ccc(Cl)cc1C1CCCC1`, “inactive”. With `CC1=C(CC=O)C(C)(C)CCC1`, the compound was called inactive. As for `CC/C=C\CC/C=C/C(OCC)OCC`, the entry is “inactive”; as for `CCCOCCC`, “inactive”; as for `O=C(O)/C=C/C(=O)O`, “inactive”. On to `C/C=C(\C)C(=O)OCC/C=C\CC`, for which the call was inactive.

With `O=C(Oc1ccccc1)c1ccccc1`, the call was inactive. As for `C1=CCC=C1`, the entry is “inactive”. As for `CCCCCCCCCCCCCCCCCC[N+](C)(C)C`, the entry is “inactive”.

With `CC(=O)OC(C)(C)Cc1ccccc1`, the call was inactive.
